Source: the supplement of paper PMC6411743
± gives the standard deviation of the averaged measurements. Targets with the largest changes are over-represented here; the source holds about 6,500 in all.

Compound: Nc1ncnc2c1ncn2[C@@H]1O[C@H](COP(=O)(O)OP(=O)(O)OP(=O)(O)O)[C@@H](O)[C@H]1O [adenosine triphosphate]
Test: NP40-soluble protein abundance relative to vehicle (solubility fold change) (ratio); higher = more soluble protein in presence of ATP
Summary of the method: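 Across three independent experiments, values are fold changes against the detergent-processed vehicle for each replicate, based on vsn-normalised intensities. The samples were Jurkat crude lysate treated with eight concentrations (0.1 to 10 mM) for 10 min at room temperature and then 3 min at 37 °C. Lysate was solubilised with 0.8% NP40 and benzonase, ultracentrifuged, and the supernatant analysed by TMT-labelled LC-MS/MS.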

Chain of UniProt Q9Y4D8 (Q9Y4D8 whole entry, one chain of several): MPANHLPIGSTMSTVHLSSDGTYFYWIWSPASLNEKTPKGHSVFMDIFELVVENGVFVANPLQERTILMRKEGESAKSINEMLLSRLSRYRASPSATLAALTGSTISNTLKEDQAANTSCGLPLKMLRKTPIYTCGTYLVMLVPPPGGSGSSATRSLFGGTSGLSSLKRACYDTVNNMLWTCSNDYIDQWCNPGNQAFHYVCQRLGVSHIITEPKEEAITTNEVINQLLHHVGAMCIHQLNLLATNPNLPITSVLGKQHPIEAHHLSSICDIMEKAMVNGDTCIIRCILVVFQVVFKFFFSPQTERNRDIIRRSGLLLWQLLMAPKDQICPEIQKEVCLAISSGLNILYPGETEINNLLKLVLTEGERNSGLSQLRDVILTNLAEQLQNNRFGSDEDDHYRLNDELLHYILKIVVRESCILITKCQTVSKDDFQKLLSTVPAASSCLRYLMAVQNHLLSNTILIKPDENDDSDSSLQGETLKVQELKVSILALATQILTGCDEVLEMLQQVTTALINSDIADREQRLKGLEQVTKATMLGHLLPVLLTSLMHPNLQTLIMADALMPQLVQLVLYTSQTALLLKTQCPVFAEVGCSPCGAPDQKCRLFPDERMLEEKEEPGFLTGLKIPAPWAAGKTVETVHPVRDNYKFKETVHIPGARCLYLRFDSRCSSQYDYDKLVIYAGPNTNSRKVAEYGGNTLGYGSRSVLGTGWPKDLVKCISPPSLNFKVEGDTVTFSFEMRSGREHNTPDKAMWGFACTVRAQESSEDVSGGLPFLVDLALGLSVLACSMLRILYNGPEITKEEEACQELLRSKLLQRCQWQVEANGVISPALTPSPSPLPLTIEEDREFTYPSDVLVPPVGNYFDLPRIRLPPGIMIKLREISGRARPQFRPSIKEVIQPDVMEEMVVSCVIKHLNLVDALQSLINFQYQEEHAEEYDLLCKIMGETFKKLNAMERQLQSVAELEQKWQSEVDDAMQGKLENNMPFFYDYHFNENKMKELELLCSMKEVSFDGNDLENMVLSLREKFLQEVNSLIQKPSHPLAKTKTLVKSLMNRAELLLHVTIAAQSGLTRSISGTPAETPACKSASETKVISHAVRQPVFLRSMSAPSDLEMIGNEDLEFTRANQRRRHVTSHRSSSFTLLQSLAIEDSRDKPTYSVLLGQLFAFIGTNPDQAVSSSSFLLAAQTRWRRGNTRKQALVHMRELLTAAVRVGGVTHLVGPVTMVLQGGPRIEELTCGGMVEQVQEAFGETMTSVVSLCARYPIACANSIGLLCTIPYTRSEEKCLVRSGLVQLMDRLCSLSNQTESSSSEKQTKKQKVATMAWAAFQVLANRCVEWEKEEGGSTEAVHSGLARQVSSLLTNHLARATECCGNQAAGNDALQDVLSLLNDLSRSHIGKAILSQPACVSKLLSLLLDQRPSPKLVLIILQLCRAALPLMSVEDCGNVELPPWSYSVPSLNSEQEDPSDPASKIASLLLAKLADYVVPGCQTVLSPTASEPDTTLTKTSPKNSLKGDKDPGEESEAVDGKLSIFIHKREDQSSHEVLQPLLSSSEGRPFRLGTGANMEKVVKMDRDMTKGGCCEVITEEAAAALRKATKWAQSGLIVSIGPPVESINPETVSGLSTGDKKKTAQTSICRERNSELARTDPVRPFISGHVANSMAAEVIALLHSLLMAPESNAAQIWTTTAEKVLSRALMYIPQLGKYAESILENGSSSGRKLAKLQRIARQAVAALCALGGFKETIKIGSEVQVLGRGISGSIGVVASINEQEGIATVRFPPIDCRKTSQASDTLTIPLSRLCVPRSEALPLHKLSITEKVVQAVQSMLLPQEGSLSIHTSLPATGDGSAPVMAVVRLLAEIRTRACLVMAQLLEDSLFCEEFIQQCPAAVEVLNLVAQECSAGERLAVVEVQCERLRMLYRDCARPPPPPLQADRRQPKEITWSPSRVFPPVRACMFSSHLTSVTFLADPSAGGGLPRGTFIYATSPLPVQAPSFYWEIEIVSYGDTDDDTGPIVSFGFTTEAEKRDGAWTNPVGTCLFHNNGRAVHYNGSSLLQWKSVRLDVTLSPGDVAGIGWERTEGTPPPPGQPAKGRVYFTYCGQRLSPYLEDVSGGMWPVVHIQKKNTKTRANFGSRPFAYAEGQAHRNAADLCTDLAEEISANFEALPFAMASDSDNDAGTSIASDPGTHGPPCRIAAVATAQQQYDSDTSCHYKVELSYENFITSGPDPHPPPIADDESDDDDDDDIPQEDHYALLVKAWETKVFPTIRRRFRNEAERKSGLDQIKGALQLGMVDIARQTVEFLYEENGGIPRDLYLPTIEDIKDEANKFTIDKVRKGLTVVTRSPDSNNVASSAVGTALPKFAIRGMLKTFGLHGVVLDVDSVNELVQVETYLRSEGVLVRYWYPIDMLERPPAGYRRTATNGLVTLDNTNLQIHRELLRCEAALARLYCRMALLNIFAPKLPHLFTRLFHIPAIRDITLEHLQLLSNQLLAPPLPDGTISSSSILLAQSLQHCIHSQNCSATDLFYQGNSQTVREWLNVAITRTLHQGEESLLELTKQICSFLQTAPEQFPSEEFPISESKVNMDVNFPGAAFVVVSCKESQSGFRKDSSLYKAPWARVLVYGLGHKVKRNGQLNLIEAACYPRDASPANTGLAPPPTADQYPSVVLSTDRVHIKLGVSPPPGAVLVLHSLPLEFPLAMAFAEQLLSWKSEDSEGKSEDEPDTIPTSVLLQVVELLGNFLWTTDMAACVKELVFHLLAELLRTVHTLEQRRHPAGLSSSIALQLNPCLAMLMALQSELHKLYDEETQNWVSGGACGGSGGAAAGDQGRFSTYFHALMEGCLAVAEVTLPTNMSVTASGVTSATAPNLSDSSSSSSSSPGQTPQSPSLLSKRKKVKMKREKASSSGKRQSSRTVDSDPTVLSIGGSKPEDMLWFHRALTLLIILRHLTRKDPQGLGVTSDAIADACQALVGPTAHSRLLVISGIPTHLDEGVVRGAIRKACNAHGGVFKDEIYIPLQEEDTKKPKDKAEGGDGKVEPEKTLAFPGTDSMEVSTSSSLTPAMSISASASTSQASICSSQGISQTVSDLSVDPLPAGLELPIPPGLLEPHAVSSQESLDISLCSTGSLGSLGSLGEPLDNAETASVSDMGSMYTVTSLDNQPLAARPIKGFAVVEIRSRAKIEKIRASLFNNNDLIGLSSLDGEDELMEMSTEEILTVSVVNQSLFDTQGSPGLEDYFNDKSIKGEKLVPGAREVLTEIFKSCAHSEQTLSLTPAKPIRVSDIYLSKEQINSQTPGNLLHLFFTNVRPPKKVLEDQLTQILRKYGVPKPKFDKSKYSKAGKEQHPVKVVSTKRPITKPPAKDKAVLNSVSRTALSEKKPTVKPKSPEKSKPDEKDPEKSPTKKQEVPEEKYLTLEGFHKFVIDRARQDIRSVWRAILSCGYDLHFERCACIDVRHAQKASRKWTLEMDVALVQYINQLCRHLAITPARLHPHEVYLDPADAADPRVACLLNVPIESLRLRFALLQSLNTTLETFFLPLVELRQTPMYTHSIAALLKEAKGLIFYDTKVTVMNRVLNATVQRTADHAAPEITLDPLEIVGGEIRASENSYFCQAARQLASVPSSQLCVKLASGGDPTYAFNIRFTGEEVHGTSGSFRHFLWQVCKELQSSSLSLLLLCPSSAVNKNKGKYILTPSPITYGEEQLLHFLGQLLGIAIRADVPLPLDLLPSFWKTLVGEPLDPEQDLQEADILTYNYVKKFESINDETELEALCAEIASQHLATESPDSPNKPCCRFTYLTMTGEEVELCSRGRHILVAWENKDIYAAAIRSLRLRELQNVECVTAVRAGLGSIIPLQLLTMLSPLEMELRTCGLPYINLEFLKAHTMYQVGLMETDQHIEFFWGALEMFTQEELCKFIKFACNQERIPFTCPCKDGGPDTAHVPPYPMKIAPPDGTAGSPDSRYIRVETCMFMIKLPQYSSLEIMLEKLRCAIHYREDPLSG
Chain of UniProt Q96ME7 (Q96ME7 whole entry, one chain of several): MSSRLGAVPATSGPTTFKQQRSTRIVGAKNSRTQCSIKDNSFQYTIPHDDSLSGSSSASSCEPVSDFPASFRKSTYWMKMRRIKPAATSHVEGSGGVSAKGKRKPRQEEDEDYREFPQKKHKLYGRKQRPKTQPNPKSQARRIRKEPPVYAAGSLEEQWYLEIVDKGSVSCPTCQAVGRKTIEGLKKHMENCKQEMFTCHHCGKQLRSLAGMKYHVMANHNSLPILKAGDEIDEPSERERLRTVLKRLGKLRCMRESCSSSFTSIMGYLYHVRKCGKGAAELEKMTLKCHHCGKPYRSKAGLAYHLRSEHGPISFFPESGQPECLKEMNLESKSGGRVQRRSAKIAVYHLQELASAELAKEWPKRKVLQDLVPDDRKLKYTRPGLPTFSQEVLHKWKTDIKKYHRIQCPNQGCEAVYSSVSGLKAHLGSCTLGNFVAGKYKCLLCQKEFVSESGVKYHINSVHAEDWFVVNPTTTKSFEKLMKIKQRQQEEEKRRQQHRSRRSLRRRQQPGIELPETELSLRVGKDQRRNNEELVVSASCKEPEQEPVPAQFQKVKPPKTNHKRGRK
Chain of UniProt Q8NC42 (Q8NC42 whole entry, one chain of several): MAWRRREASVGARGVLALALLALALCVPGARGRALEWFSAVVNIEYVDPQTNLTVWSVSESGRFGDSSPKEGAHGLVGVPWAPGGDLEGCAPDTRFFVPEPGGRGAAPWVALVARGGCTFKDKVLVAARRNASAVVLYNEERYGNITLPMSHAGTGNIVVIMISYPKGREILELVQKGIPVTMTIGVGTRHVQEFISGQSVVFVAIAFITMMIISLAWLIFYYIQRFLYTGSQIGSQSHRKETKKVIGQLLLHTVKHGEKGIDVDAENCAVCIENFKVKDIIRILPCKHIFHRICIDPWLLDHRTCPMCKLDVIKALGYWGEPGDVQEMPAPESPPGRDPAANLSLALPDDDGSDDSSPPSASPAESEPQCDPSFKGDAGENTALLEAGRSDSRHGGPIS
Chain of UniProt O43678 (O43678 whole entry): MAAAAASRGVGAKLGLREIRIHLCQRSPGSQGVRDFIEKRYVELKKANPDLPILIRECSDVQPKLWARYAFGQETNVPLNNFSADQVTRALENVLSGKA

Target	NP40-soluble protein abundance (concentration: 1mM)	NP40-soluble protein abundance (concentration: 2mM)	NP40-soluble protein abundance (concentration: 4mM)	NP40-soluble protein abundance (concentration: 6mM)	NP40-soluble protein abundance (concentration: 8mM)	NP40-soluble protein abundance (concentration: 10mM)
A0A0C4DGQ5|P04632 (UniProt P04632)	0.9315 ± 0.0081	0.964 ± 0.077	0.923 ± 0.022	0.884 ± 0.039	0.885 ± 0.0089	0.875 ± 0.06
NDUFA2 (UniProt O43678)	0.882 ± 0.1	0.874 ± 0.16	0.924 ± 0.1	0.985 ± 0.21	0.876 ± 0.081	0.835 ± 0.13
E9PLK3|P55786 (UniProt P55786)	1.02 ± 0.12	0.997 ± 0.09	0.976 ± 0.065	0.927 ± 0.13	0.999 ± 0.073	0.974 ± 0.057
F5H527|Q76I76 (UniProt Q76I76)	0.984 ± 0.012	1 ± 0.016	0.993 ± 0.03	0.997 ± 0.013	0.978 ± 0.037	0.995 ± 0.062
J3KPF0 (UniProt Q9Y4D8)	1.08 ± 0.036	1.04 ± 0.068	1.05 ± 0.025	1.01 ± 0.1	1.02 ± 0.08	1 ± 0.044
SPTLC1 (UniProt O15269)	0.993 ± 0.026	0.998 ± 0.032	0.997 ± 0.027	0.93 ± 0.096	0.998 ± 0.024	1 ± 0.049
UniProt O43865	0.982 ± 0.1	0.965 ± 0.063	0.963 ± 0.076	0.973 ± 0.1	0.96 ± 0.081	0.969 ± 0.043
B4DZG1|Q9Y483-3|Q9Y483 (UniProt Q9Y483)	1.19 ± 0.023	1.25 ± 0.027	1.36 ± 0.057	1.41 ± 0.082	1.5 ± 0.032	1.56 ± 0.049
B0QY89|Q9Y262 (UniProt Q9Y262)	1.09 ± 0.093	1.25 ± 0.15	1.23 ± 0.075	1.35 ± 0.072	1.6 ± 0.1	1.7 ± 0.12
F8WCD0|Q8NC42 (UniProt Q8NC42)	0.964 ± 0.023	0.992 ± 0.013	1.08 ± 0.076	1.03 ± 0.029	0.945 ± 0.021	1 ± 0.076
I3L1H5|Q9BZG8 (UniProt Q9BZG8)	0.984 ± 0.17	1.03 ± 0.12	0.987 ± 0.16	0.898 ± 0.12	0.987 ± 0.16	0.917 ± 0.13
J3QL71|Q96FV2 (UniProt Q96FV2)	0.96 ± 0.029	0.97 ± 0.011	0.98 ± 0.025	0.944 ± 0.019	0.959 ± 0.032	0.984 ± 0.015
G3XAG1|Q96ME7|Q96ME7-3 (UniProt Q96ME7)	1.34 ± 0.038	1.407 ± 0.0052	1.58 ± 0.019	1.71 ± 0.061	1.88 ± 0.046	2.06 ± 0.081
A0A0U1RRK1|F6XEV2|Q9BPX6|Q9BPX6-3|Q9BPX6-2 (UniProt Q9BPX6)	1.01 ± 0.073	1.01 ± 0.045	1.04 ± 0.038	1.05 ± 0.067	1.07 ± 0.066	1.08 ± 0.058
C9JLB7|Q96HP4 (UniProt Q96HP4)	1.09 ± 0.083	1.1 ± 0.1	1.06 ± 0.075	1.12 ± 0.17	1.17 ± 0.14	1.05 ± 0.042
